Compounds with a hit are over-represented: about 6.1% of the library has one in this group of screens.
D1 potentiator: enhances dopamine response at the human D1 receptor; HEK293 TREx D1 cells, calcium flux, dopamine EC20 potentiation; potentiation, % at 10 µM; actives 0.036% (n = 360,000); in the data active = potentiation above about 30%; also: 0% is about no effect
Target sequence (P21728 whole entry, looked up): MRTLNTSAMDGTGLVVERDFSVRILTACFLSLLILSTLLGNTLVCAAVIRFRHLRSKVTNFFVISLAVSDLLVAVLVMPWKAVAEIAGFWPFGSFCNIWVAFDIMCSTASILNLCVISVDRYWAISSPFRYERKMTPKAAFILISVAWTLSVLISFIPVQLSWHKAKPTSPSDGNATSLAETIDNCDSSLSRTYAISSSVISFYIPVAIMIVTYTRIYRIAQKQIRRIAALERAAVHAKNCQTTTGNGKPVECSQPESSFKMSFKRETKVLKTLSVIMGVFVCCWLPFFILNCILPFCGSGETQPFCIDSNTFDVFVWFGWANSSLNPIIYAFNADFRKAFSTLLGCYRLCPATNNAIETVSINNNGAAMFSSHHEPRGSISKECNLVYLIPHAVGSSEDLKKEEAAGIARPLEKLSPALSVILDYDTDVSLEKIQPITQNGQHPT
ERG Ets-DNA blk: ERG Ets/DNA interaction inhibition; actives 0.028% (n = 370,000); Potency, µM (series often up to 76.9 µM), for inactives: top-dose FP activity, negative = inhibition, most hits filed as inhibitors; fluorescence polarization, His-ERG Ets domain / labelled DNA; P11308; active = well fitted inhibition curve with a large enough effect in the polarisation, with a control signal flat; inconclusive = small, poorly fitted or top-dose-only effect, or effect the other way, or a change in a side signal; inactive = no such curve, though single readings can be large or run the other way; the % refers to the polarisation;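 also: polarization taken with two DNA probes labelled with fluorescein and Texas red; potency is read from the fitted curve at half-maximal effect; % of control where 0% means no effect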
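His-tagged ERG Ets domain (1 uM in the protein solution; 300mM KCl, 50mM Tris-HCl, 1mM EDTA, 1mM DTT, pH 7.5) received compound, then a probe mix of 5 nM fluorescein-DNA and 100nM Texas-615-DNA. Fluorescence polarization was read for both dyes.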
D1 antag: blocks dopamine activation of the human D1 receptor. actives 3.2% (n = 360,000). AID 504652. P21728. HEK293 TREx D1 cells, calcium flux, dopamine EC80; stronger effect = lower value. activity change, negative = inhibition, % at 10 µM; in the data active = activity change below about -30%; also: % is scaled to controls: 0 for no effect and ±100 for the full control effect
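Inducible Hek293 Trex D1 cells (tetracycline, overnight, 30 C). Calcium dye 30–90 min RT. Antagonist mode: EC80 dopamine added after 180 s compound read.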
D1 ag: agonists of human D1 dopamine receptor | HEK293 T-REx D1 cells, calcium flux, agonist mode | activation, % at 2 µM | actives 1% (n = 360,000) | AID 504660; in the data active = activation above about 30%; also: 0% is about no effect
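Agonism was scored from calcium flux recorded over 180 s (1 read/s) after pintool compound addition, following a 10-cycle baseline. Cells were inducible force-coupled HEK293 TREx D1, plated overnight at 30 C and loaded with no-wash calcium dye.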
DRD3 antagonist: antagonists of human D3 dopamine receptor | max response, negative = inhibition, % | D3R cells, DiscoveRx beta-arrestin luminescence, antagonist mode; stronger effect = lower value | actives 2.5% (n = 360,000); in the data active = max response below about -50%; inconclusive = no clear call, values can overlap the other calls; also: % is scaled to controls: 0 for no effect and ±100 for the full control effect
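Cells plated overnight at 1500 cells/well, then exposed to library compounds with dopamine controls for 90 minutes at 37 degrees C. DiscoveRx reagent added for 30–60 minutes at room temperature; luminescence read, quantitative HTS format.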
D3 ag: D3 dopamine receptor (human) agonism; P35462; D3R DiscoveRx beta-arrestin cells, luminescence, 90 min; max activation, %; actives 0.58% (n = 410,000); AID 652048; in the data active = max activation above about 30%; also: 0% is about no effect
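Agonist-mode cell screen: cells plated at 1500/well and incubated overnight at 37 °C, then exposed to library compounds for 90 min at 37 °C. Detection reagent was added for 30–60 min at room temperature, and luminescence was read.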
Numbers without * were called inactive; ? = inconclusive; . = not tested or not shown.

SMILES	D1 potentiator	ERG Ets-DNA blk	D1 antag	D1 ag	DRD3 antagonist	D3 ag
CC(Cc1ccccc1)NC(=O)/C=C/c1ccc(Cl)cc1 (stereo unspecified)	-9	2%	-32*	1	6	2
Cc1ccc2c(c1)C1CN(C)CCC1N2C(=O)Nc1cccc(Cl)c1 (stereo unspecified)	-13	6%	-96*	26	-24	-56
COc1ccc(CNCCc2c[nH]c3ccccc23)c(OC)c1C	-8	12%	-3	21	-71*	-23
C=CCN1C(=O)/C(=C/c2ccc(N3CCOCC3)o2)C(=O)NC1=S	-2	62%	-1	119*	17	7
COC1C(C)OC(OC2CC(C)(O)Cc3cc4c(c(O)c32)C(=O)c2c(O)cc3c(c2C4=O)OC2OC3(C)C(O)C(N(C)C)C2O)C(OC)C1(C)OC (stereo unspecified)	.	7.1µM*	.	.	3	6
CCCNC(=O)N1[C@H]2CC[C@@H]1C(C(=O)OC)=C(c1ccc3ccccc3c1)C2	0	1%	34	3	-18	3
COc1ccc(CCNCc2ccc(SC)cc2)cc1	-2	.	6	11	-53*	-35
COC(=O)C1=C(c2ccc(S(C)(=O)=O)cc2)C[C@@H]2CC[C@H]1N2C(=O)N1CCC(O)CC1	.	-20%	.	.	17	33*
COc1ccc(CN(CCc2c[nH]c3ccccc23)Cc2ccc(OC)cc2)cc1	.	.	.	.	-50*	-8
CCOc1ccc2oc(C(=O)NN3C(C)CCCC3C)c(C)c2c1 (stereo unspecified)	-1	-8%	2	-1	-5	-5
COc1ccc2c(c1)C1OCCNC1CC2 (stereo unspecified)	.	.	.	.	?	9
O=c1[nH]c(=O)n(-c2ccccc2)c(O)c1/C=C/C=Nc1ccccc1	-3	.	-3	21	11	5
CCc1ccc(-n2nc(C)c3c2NC(=O)CSC3c2ccccc2C)cc1 (stereo unspecified)	-2	7%	15	0	.	-13
O=C(NCC1=C(c2cccc3ccccc23)C[C@@H]2CC[C@H]1N2Cc1ccco1)c1ccncc1	.	.	.	.	-9	-14
C[C@]12CCC3C(CC[C@H]4C[C@@H](O)CC[C@]34C)C1C[C@@H](N)[C@@H]2O (stereo partly specified)	.	4%	.	.	-29	-13
CN1CCN(Cc2ccc(N)cc2)CC1	-2	-5%	3	1	-5	7
CC=C(C)C1(CCC)C(=O)NC(=S)NC1=O	.	-9%	.	.	9	7
CCc1ccc(-n2nc(C)c3c2NC(=O)CSC3c2ccc(C(=O)OC)cc2)cc1 (stereo unspecified)	1	8%	-43*	9	.	-17
CN1CCN(Cc2cc(C(C)(C)C)c(O)c(C(C)(C)C)c2)CC1	-3	-8%	-5	1	-82*	-9
COC(=O)C1=C(c2ccc(S(C)(=O)=O)cc2)C[C@@H]2CC[C@H]1N2C(=O)N1CCCC1	.	-11%	.	.	-12	-13
COc1ccc(CNCCc2ccc3c(c2)OCO3)cc1Br	-4	3%	-18	78*	-27	1
C[C@@H]1CN([C@@H](C)CO)C(=O)CCCn2cc(nn2)CO[C@H]1CN(C)C(=O)Oc1cccc2ccccc12	.	.	.	.	8	3
COC(=O)C1=C(c2ccc(OC)c(OC)c2)C[C@@H]2CC[C@H]1N2C(=O)NC(C)C	6	-4%	-42*	-2	39	3
CCOc1cc(CNCCc2c[nH]c3ccccc23)cc(Cl)c1OCC	8	2%	-9	5	-76*	-29
Cc1ccccc1-n1c(O)c(C=Nc2ccc3c(c2)OCO3)c(=O)[nH]c1=O	-10	0%	5	1	9	5
CC(NCc1ccccc1Cl)C(O)c1ccccc1 (stereo unspecified)	3	.	-1	1	?	-22
Cc1ccc(S(=O)(=O)Nc2cc(C(=O)N3CCC4(CC3)OCCO4)ccc2N2CCCCC2)cc1	-7	-1%	1	3	-54*	-7
Fc1ccccc1CCNCc1ccccc1	-12	-2%	12	24	-3	-5
